# In PubChem BioAssay (NCATS):
# Several values for one entry are separate records, joined by “and”; a condition that tells them apart may be missing. Identical values can stand only once. Results filed as inconclusive are left out. A number with no mark means an inactive call. Activity calls are given as the source filed them. Calls come from the whole dose curve; as a rule, active = well fitted curve in the direction sought with a large enough effect; inconclusive = small, poorly fitted or top-dose-only effect, or another doubt; inactive = no such curve, though single readings can be large; an effect the other way counts as inactive or inconclusive. Numbered stars: 1 amine (or outer) side, 2 acyl side, 3 side chain; on linkers, the order of the positions; unused ones are H or OH. Bridge positions count the residues as written; N and C are the ends. Square brackets hold non-standard residues; d marks the D form. Peptide text beside a SMILES is read from it. I, II: the chains in the order shown. Actinocin(9to1) = Cc1c2oc3c(C)ccc(C(=O)[*:1])c3nc-2c(C(=O)[*:2])c(N)c1=O; NMeV = CN[C@H](C(=O)O)C(C)C; Sar = CNCC(=O)O
# Assay: Primary qHTS for inhibitors of nuclear receptor binding SET domain protein 2 (NSD2) in an isogenic RCH-ACV NSD2 p.E1099K mutant (9B) (AID 1645876)
# Conditions: RCH-ACV NSD2 E1099K (9B) viability, CellTiter-Glo, 72 h; series mostly up to 44.9 µM; activity change, negative = viability loss: at the top concentration
# % is set by controls: 0 for no effect and ±100 for the full control effect; potency is the fitted concentration of half-maximal effect.
# Note: nearly all actives have a fitted effect of over 70% in size.
SMILES,outcome,Potency,"activity change, negative = viability loss"
NCCc1ccn[nH]1,inactive,–,–
CN1[C@@H]2CC[C@H]1CC(OC(=O)c1c[nH]c3ccccc13)C2 (some centres not stated),–,inactive,–
CCOc1ccc2nc3cc(N)ccc3c(N)c2c1,–,5.96 µM (active),–
CCCN1CCCC[C@H]1C(=O)Nc1c(C)cccc1C,–,–,-10.7%
Cc1ccc(C(=O)C(C)CN2CCCCC2)cc1 (configuration not stated),–,–,-11.8%
CCN(CC)CCNC(=O)COc1ccc(Cl)cc1,–,–,5.84%
Cc1ccnc(NS(=O)(=O)c2ccc(N)cc2)n1,–,–,5.34%
CCCSS/C(CCO)=C(\C)N(C=O)Cc1cnc(C)nc1N,–,15 µM (active),–
"Cc1c2oc3c(C)ccc(C(=O)N[C@@H]4C(=O)N[C@H](C(C)C)C(=O)N5CCC[C@H]5C(=O)N(C)CC(=O)N(C)[C@@H](C(C)C)C(=O)O[C@@H]4C)c3nc-2c(C(=O)N[C@@H]2C(=O)N[C@H](C(C)C)C(=O)N3CCC[C@H]3C(=O)N(C)CC(=O)N(C)[C@@H](C(C)C)C(=O)O[C@@H]2C)c(N)c1=O (I: T[dV]P[Sar][NMeV] / II: T[dV]P[Sar][NMeV]; ester I:1-I:C, II:1-II:C; linker I:N-II:N via Actinocin(9to1))",–,–,-97.9%
OC[C@@H](O)[C@@H](O[C@@H]1O[C@H](CO)[C@H](O)[C@H](O)[C@H]1O)[C@H](O)[C@@H](O)CO,inactive,–,–
COc1ccc(C2C(=O)c3ccccc3C2=O)cc1,inactive,–,–
Cc1c(N(C)CS(=O)(=O)O)c(=O)n(-c2ccccc2)n1C,–,–,-3.95%
CCC(=O)c1c(O)cc(O)cc1O,–,–,0.496%
C[C@H](CCC(=O)O)[C@H]1CC[C@H]2[C@@H]3C(=O)C[C@@H]4CC(=O)CC[C@]4(C)[C@H]3CC(=O)[C@]12C,inactive,–,–
CCOc1ccc(NC(=O)CC(C)O)cc1 (configuration not stated),–,–,-5.18%
CCCCC1=NC2(CCCC2)C(=O)N1Cc1ccc(-c2ccccc2-c2nn[nH]n2)cc1,–,inactive,–
N[C@@H](CCC(=O)N[C@@H](CS)C(=O)NCC(=O)O)C(=O)O,–,–,1.72% [at 17.3 µM]
O=S1(=O)c2cccc3cccc(c23)N1CCCN1CCN(c2ccc(F)cc2)CC1,–,–,-16.5%

SMILES,outcome,Potency,"activity change, negative = viability loss"
COC(=O)CCc1ccc(OCC(O)CNC(C)C)cc1 (configuration not stated),–,inactive,–
Cc1c(F)c(N2CCNC(C)C2)cc2c1c(=O)c(C(=O)O)cn2C1CC1 (configuration not stated),–,–,6.95%
CC(O)C(=O)O (configuration not stated),–,–,5.86%
COc1cc(C(=S)N2CCOCC2)cc(OC)c1OC,–,–,0.996%
Cc1ncc(CSSCc2cnc(C)c(O)c2CO)c(CO)c1O,–,–,-5.05%
CCn1cc(C(=O)O)c(=O)c2cnc(N3CCCC3)nc21,–,–,4% [at 9.23 µM]
CN=C(NC#N)Nc1ccc(C2=NNC(=O)CC2C)cc1 (configuration not stated),–,–,-1.4%
Cc1cccc(C)c1NC(=O)CN1CCN(CCCC(c2ccc(F)cc2)c2ccc(F)cc2)CC1,–,23.7 µM (active),–
CN1C(CCl)Nc2cc(Cl)c(S(N)(=O)=O)cc2S1(=O)=O (configuration not stated),–,inactive,–
CC(O)(P(=O)(O)O)P(=O)(O)O,–,–,6.57%
c1ccc(CNCCNCc2ccccc2)cc1,–,–,-15%
COc1c(C)c2c(c(O)c1C/C=C(\C)CCC(=O)O)C(=O)OC2,–,66.8 nM (active) and 833 nM (active),–
CCC(C(=O)OCCN(CC)CC)c1ccccc1 (configuration not stated),inactive,–,–
CC(=O)N/N=C/c1ccc([N+](=O)[O-])o1,–,9.44 µM (active),–
Oc1cc(O)c2c(c1)O[C@H](c1ccc(O)c(O)c1)[C@H](O)C2,–,–,-7.82%
COc1cccc2c1C(=O)c1c(O)c3c(c(O)c1C2=O)C[C@@](O)(C(C)=O)C[C@@H]3O[C@H]1C[C@H](N)[C@H](O)[C@H](C)O1,–,2.7 nM (active) and 18.6 nM (active),–
CC1(C)OC[C@@H](COC(=O)CCc2ccc(OC[C@@H](O)CNCCNC(=O)N3CCOCC3)cc2)O1,–,–,-4.17%
CC(=O)Nc1c(I)cc(I)c(C(=O)O)c1I,–,–,-8.79%

# Assay: Primary qHTS for inhibitors of nuclear receptor binding SET domain protein 2 (NSD2) in an RCH-ACV wild type WT cells (2C) (AID 1645877)
# Conditions: RCH-ACV (leukaemia line) NSD2 WT (2C) viability, CellTiter-Glo, 72 h; series mostly up to 44.9 µM; activity change, negative = cell killing: at the top concentration
SMILES,outcome,Potency,"activity change, negative = cell killing"
NCCc1ccn[nH]1,inactive,–,–
CN1[C@@H]2CC[C@H]1CC(OC(=O)c1c[nH]c3ccccc13)C2 (some centres not stated),–,inactive,–
CCOc1ccc2nc3cc(N)ccc3c(N)c2c1,–,5.31 µM (active),–
CCCN1CCCC[C@H]1C(=O)Nc1c(C)cccc1C,–,–,-13.5%
Cc1ccc(C(=O)C(C)CN2CCCCC2)cc1 (configuration not stated),–,21.1 µM (active),–
CCN(CC)CCNC(=O)COc1ccc(Cl)cc1,–,–,1.16%
Cc1ccnc(NS(=O)(=O)c2ccc(N)cc2)n1,–,–,9.75%
CCCSS/C(CCO)=C(\C)N(C=O)Cc1cnc(C)nc1N,–,16.8 µM (active),–
"Cc1c2oc3c(C)ccc(C(=O)N[C@@H]4C(=O)N[C@H](C(C)C)C(=O)N5CCC[C@H]5C(=O)N(C)CC(=O)N(C)[C@@H](C(C)C)C(=O)O[C@@H]4C)c3nc-2c(C(=O)N[C@@H]2C(=O)N[C@H](C(C)C)C(=O)N3CCC[C@H]3C(=O)N(C)CC(=O)N(C)[C@@H](C(C)C)C(=O)O[C@@H]2C)c(N)c1=O (I: T[dV]P[Sar][NMeV] / II: T[dV]P[Sar][NMeV]; ester I:1-I:C, II:1-II:C; linker I:N-II:N via Actinocin(9to1))",–,–,-97.7%
OC[C@@H](O)[C@@H](O[C@@H]1O[C@H](CO)[C@H](O)[C@H](O)[C@H]1O)[C@H](O)[C@@H](O)CO,inactive,–,–
COc1ccc(C2C(=O)c3ccccc3C2=O)cc1,–,–,7.02%
Cc1c(N(C)CS(=O)(=O)O)c(=O)n(-c2ccccc2)n1C,inactive,–,–
CCC(=O)c1c(O)cc(O)cc1O,–,–,-2.12%
C[C@H](CCC(=O)O)[C@H]1CC[C@H]2[C@@H]3C(=O)C[C@@H]4CC(=O)CC[C@]4(C)[C@H]3CC(=O)[C@]12C,–,–,4.99%
CCOc1ccc(NC(=O)CC(C)O)cc1 (configuration not stated),–,–,-5.71%
CCCCC1=NC2(CCCC2)C(=O)N1Cc1ccc(-c2ccccc2-c2nn[nH]n2)cc1,–,inactive,–
N[C@@H](CCC(=O)N[C@@H](CS)C(=O)NCC(=O)O)C(=O)O,–,–,9.03% [at 17.3 µM]
O=S1(=O)c2cccc3cccc(c23)N1CCCN1CCN(c2ccc(F)cc2)CC1,–,–,-23.2%

SMILES,outcome,Potency,"activity change, negative = cell killing"
COC(=O)CCc1ccc(OCC(O)CNC(C)C)cc1 (configuration not stated),–,inactive,–
Cc1c(F)c(N2CCNC(C)C2)cc2c1c(=O)c(C(=O)O)cn2C1CC1 (configuration not stated),inactive,–,–
CC(O)C(=O)O (configuration not stated),–,–,3.81%
COc1cc(C(=S)N2CCOCC2)cc(OC)c1OC,–,–,-14%
Cc1ncc(CSSCc2cnc(C)c(O)c2CO)c(CO)c1O,–,–,-7.74%
CCn1cc(C(=O)O)c(=O)c2cnc(N3CCCC3)nc21,–,–,-0.361% [at 9.23 µM]
CN=C(NC#N)Nc1ccc(C2=NNC(=O)CC2C)cc1 (configuration not stated),–,–,1.67%
Cc1cccc(C)c1NC(=O)CN1CCN(CCCC(c2ccc(F)cc2)c2ccc(F)cc2)CC1,–,11.9 µM (active),–
CN1C(CCl)Nc2cc(Cl)c(S(N)(=O)=O)cc2S1(=O)=O (configuration not stated),–,inactive,–
CC(O)(P(=O)(O)O)P(=O)(O)O,–,–,9.55%
c1ccc(CNCCNCc2ccccc2)cc1,–,–,-10.2%
COc1c(C)c2c(c(O)c1C/C=C(\C)CCC(=O)O)C(=O)OC2,–,53.1 nM (active) and 590 nM (active),–
CCC(C(=O)OCCN(CC)CC)c1ccccc1 (configuration not stated),–,–,6.93%
CC(=O)N/N=C/c1ccc([N+](=O)[O-])o1,–,8.41 µM (active),–
Oc1cc(O)c2c(c1)O[C@H](c1ccc(O)c(O)c1)[C@H](O)C2,–,–,-28.7%
COc1cccc2c1C(=O)c1c(O)c3c(c(O)c1C2=O)C[C@@](O)(C(C)=O)C[C@@H]3O[C@H]1C[C@H](N)[C@H](O)[C@H](C)O1,–,0.0024 µM (active),–
CC1(C)OC[C@@H](COC(=O)CCc2ccc(OC[C@@H](O)CNCCNC(=O)N3CCOCC3)cc2)O1,–,–,1.92%
CC(=O)Nc1c(I)cc(I)c(C(=O)O)c1I,–,–,-8.74%
